HCMV antiviral – inhibitors of human cytomegalovirus; HFF cells, HCMV-luciferase reporter, 72 h; hits give low values; activity change, negative = inhibition, % at 57.5 µM; 410,000 tested, 4.5% active; in the data active means activity change below about -60%; inconclusive means no clear call, values can overlap the other calls; inactive means above about -39%; further: on the % scale 0 is the no-effect control and ±100 the full control effect
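Steps: HFFs plated, 16 h 37C; compounds added; HCMV-luciferase added to MOI 1 PFU/cell; 72 h 37C; OneGlo reagent, 5 min room temperature; luminescence read, normalized to controls.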
FMDV inh – blocks foot and mouth disease virus; FMDV antiviral cell-based qHTS; Potency, µM (series often up to 57.9 µM), without a hit: at the highest dose activity change, negative = inhibition, actives largely listed as inhibitors; 410,000 tested, 1.2% active; calls by dose curve; tested in HEK293T cells; further: read-out not given here; potency means the concentration at half of the fitted maximal effect; on the % scale 0 is the no-effect control and ±100 the full control effect; nearly all actives have a fitted effect of over 45% in size
Lassa entry inh – Lassa virus entry inhibition; AID 540256; Lassa virus pseudotype entry inhibition, cell reporter; 300,000 tested, 1.2% active; Potency, µM (top dose mostly 37.9 µM), for the others: at the top dose activity change, negative = inhibition, actives largely listed as inhibitors; calls by dose curve; tested in HEK293 cells; further: potency means the concentration at half of the fitted maximal effect; on the % scale 0 is the no-effect control and ±100 the full control effect; nearly all actives have a fitted effect of over 50% in size
HCV inh – HCV inhibition; 340,000 tested, 3.4% active; Potency, µM (top dose mostly 41.8 µM), for inactives: at the top dose activity change, negative = inhibition, most hits filed as inhibitors; Huh7.5.1 HCVcc-Cre infection, luciferase reporter, 44 h; active means well fitted inhibition curve with a large enough effect; inconclusive means small, poorly fitted or top-dose-only effect, or another doubt; inactive means no such curve, though single readings can be large or run the other way; further: potency means the concentration at half of the fitted maximal effect; on the % scale 0 is the no-effect control and ±100 the full control effect
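Infectious HCVcc-Cre (~0.5 moi) was added to cells just after compound, with cells seeded 4 h earlier at 1,000 per well. Luciferase activity after 44 h culture reported infection; substrate was incubated 15 min at room temperature before reading.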
SARS PLpro yeast – inhibitors of SARS-CoV papain-like protease in yeast; Potency, µM (series often up to 32.9 µM), for the others: at the highest dose activity, positive = growth rescue, usual class: activators; AID 485353; S. cerevisiae expressing SARS-CoV PLpro, growth rescue; 330,000 tested, 0.19% active; calls by dose curve; further: potency means the concentration at half of the fitted maximal effect; 0% is about no effect; nearly all actives have a fitted effect of over 55% in size
Marburg entry inh – inhibitors of Marburg virus binding or cell entry | Marburg virus pseudotyped entry inhibition, cell reporter | Potency, µM (titrated, usually from 37.8 µM), for inactives: at the highest dose activity change, negative = inhibition, usual class: inhibitors | 300,000 tested, 1.8% active; calls by dose curve; tested in HEK293 cells; further: potency means the concentration at half of the fitted maximal effect; on the % scale 0 is the no-effect control and ±100 the full control effect
* = called active by the depositor; ? = inconclusive; / = not tested or not shown; ! = repeats disagree; [ ] = another dose, or the depositor's remark. This is a sample that favours compounds with a hit; in the whole collection about 8% have one here.

SMILES	HCMV antiviral	FMDV inh	Lassa entry inh	HCV inh	SARS PLpro yeast	Marburg entry inh
Cc1cccc(N2CCN(CCNC(=O)Nc3ccc(Cl)cc3)CC2)c1C	-99*	0%	14%[46.1 µM]	/	/	7%[46.1 µM]
Cn1c(N)c(C(=O)CSc2ccc3c(c2)OCCO3)c(=O)n(C)c1=O	-12	-1%	-7%	-8%	-13%	-4%
COc1ccc(OC)c(C(=O)N(C)C2CCCN(Cc3ccccc3F)C2)c1 (stereo not given)	-14	0%	/	13%	-8%	/
OC(COc1ccccc1)CN1CCN(C(c2ccccc2)c2ccccc2)CC1 (stereo not given)	10	-29%	/	7.9µM*	12%	/
CCOc1cccc2sc(N3CCN(C(=O)c4ccc5c(c4)CCCC5)CC3)nc12	34	?	?	/	/	/
Cc1ccc(NC(=O)NCC2CCN(Cc3cccc(Cl)c3)CC2)cc1Cl	-92*!	?	-17%	-24%	0%	?
COc1ccc(-c2csc(NC(=O)C3=NN(c4ccccc4)C(=O)CC3)n2)cc1	-32	20µM*	?	7.1µM*	-6%	?
CN(c1ccc(C(=O)N2CCN(Cc3ccc4c(c3)OCO4)CC2)cc1)S(=O)(=O)c1ccccc1	-101*	?	-27%	6.3µM*	17%	?
Cc1cccc(NC(=O)CNC(=O)Cn2ncc(Cl)c(Cl)c2=O)c1C	/	22µM*	?	0.71µM*	8%	?
Cc1ccc(O)c(NC2=C(Cl)C(=O)N(Cc3ccccc3)C2=O)c1	-2	7%	2%[46.1 µM]	-19%	-2%	-46%[46.1 µM]
Cc1ccc2nc(COc3ccccc3NC(=O)c3ccccc3F)cc(=O)n2c1	15	?	-4%[46.1 µM]	/	/	/
CC1(C(=O)N2CCN(c3ccccc3)CC2)CC1(Cl)Cl (stereo not given)	-21	-10%	3%[46.1 µM]	6%	1%	-6%[46.1 µM]
Cc1ccccc1C(=O)N1CCN(c2ccc(NC(=O)c3ccco3)cc2Cl)CC1	10	?	10µM*	11µM*	-18%	?
CCCC(=O)N1CCN(c2nc3ccc(F)cc3s2)CC1	-5	-20%	-30%[46.1 µM]	/	/	/
COc1ccc(/C=N/NC(=O)c2cccnc2)cc1	-22	39%	/	8%	1%	/
CC[N+]1(C)[C@@H]2CC[C@H]1CC(OC(=O)[C@H]1CCC(C(=O)OC3C[C@H]4CC[C@@H](C3)[N+]4(C)CC)(c3ccccc3)c3ccccc31)C2 (stereo not given in full)	-69*	-25%	/	-9%	/	/
C/C(Cl)=C\Cn1c(NCCc2ccccc2)nc2c1c(=O)n(C)c(=O)n2C	-95*	/	4.6µM*	2.5µM*	2%	3.7µM*
CCCOc1ccc(CS[C@@H](CC(=O)O)C(=O)O)cc1	/	/	/	/	/	17%
CC1CCN(c2ccc(-c3cccc(NC(=O)c4ccco4)c3)nn2)CC1	37	-24%	2.5µM*	?	-3%	7.9µM*
CC(=O)O/N=C/c1c(N2CCOCC2)n(C)c2ccccc12	-93*	-13%	?	?	-23%	?
COc1ccc(/C=C2\C(=O)ON=C2c2ccccc2)cc1OC	24	?	/	-4%	2%	/
CC(C)(C)c1ccc(-c2nc3cc(NC(=O)c4cccc(Br)c4)ccc3o2)cc1	-16	0%	10%[46.1 µM]	/	/	/
CCC(CC)C(=O)Nc1cccc(C(=O)Nc2ccc(S(N)(=O)=O)cc2)c1	-29	-10%	-25%[46.1 µM]	-24%	3%	6%[46.1 µM]
CC1=Nc2ccccc2/C1=C\c1sc(Nc2ccc(C)cc2)nc1O	-89*	0%	?	?	-26%	?
COc1cccc2sc(N3CCN(C(=O)c4ccc([N+](=O)[O-])o4)CC3)nc12	/	?	?	7.9µM*	9%	-29%
SMILES	HCMV antiviral	FMDV inh	Lassa entry inh	HCV inh	SARS PLpro yeast	Marburg entry inh
COc1ccc(-n2nc3c(N4CCCC(C(=O)NCc5ccc(C)cc5)C4)nnc(C)c3c2C)cc1 (stereo not given)	-72*	-3%	?	/	/	/
Cc1cccc(NC(=O)C(=O)c2cc(C)n(-c3ccccc3)c2C)c1C	-18	-17%	?	/	/	-25%[46.1 µM]
NC1(N2SC(S)=C3CCCC=C32)CCCCC1	-24	/	/	/	/	/
O=C(Nc1cccc(S(=O)(=O)N2CCCCC2)c1)c1ccccc1NS(=O)(=O)c1ccc(F)cc1	-98*	?	-25%	?	2%	?
CCCOc1c(OC)cccc1C1CC(=O)Nc2cc3c(cc21)OCCO3 (stereo not given)	21	0%	?	?	-17%	?
O=C(CSc1nccn1C1CCCC1)Nc1ccc(C(F)(F)F)cc1	-63*	-24%	?	/	/	/
Cc1ccc(C(=O)NCc2ccco2)cc1S(=O)(=O)Nc1cccc(C)c1C	0	-101%	?	?	8%	21µM*
Clc1ccc(-c2nn3c(C4COc5ccccc5O4)nnc3s2)cc1 (stereo not given)	-99*	19%	6.5µM*	3%	1%	4%
CC1=NN(c2ccccc2)C(=O)C1N=Nc1ccc(C)cc1 (stereo not given)	/	/	/	/	1%	/
CCOC(=O)C1=C(C)NC(=O)N[C@H]1c1ccc2c(c1)OCO2	/	/	/	/	/	7%[46.1 µM]
CCN(CC)CCCN=C1N[C@@H](c2cccc(C(F)(F)F)c2)C(C(=O)OC)=C(C)N1CC	?	-4%	/	10µM*	1%	/
COc1ccc(C(=O)N/N=C/c2ccc(OC(=O)c3ccccc3)cc2)cc1	53	22%	27%	10%	1%	0%
O=C(N/N=C/c1cc(Br)ccc1O)c1ccncc1	0	18%	?	?	-1%	2.8µM*
CCCCC(=O)OCc1cc(=O)n2nc(C3CCCCC3)sc2n1	-2	10%	27%[46.1 µM]	/	/	/
COC(=O)c1sc(N2C(=O)c3oc4ccc(C)cc4c(=O)c3C2c2ccc(O)c(OC)c2)nc1C (stereo not given)	8	-14%	-5%[46.1 µM]	/	/	13%[46.1 µM]
Cc1ccc(C2C(=O)N(C3CCCCCC3)CC(=O)N2CCC2=CCCCC2)cc1 (stereo not given)	-63*	-15%	?	/	/	/
CCn1cc(S(=O)(=O)c2ccc(C)cc2C)c(=O)c2cc(F)c(N3CCCC3)cc21	-9	-10%	-22%[46.1 µM]	/	/	/

Bioassay records from PubChem.
